# Measurements as given in PubChem BioAssay.
# “And” between values parts separate entries of the source, which are not always exact repeats. Equal values may be shown once. A structure can be active in one record and inactive in another. The source made the active and inactive calls.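 How the source made its calls: active means mean z-score across replicates of 1.96 or higher in either the MELAS or the Rieske mutant cell line; inactive means the rest.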
# Experiment: viability loss with induced miR-34 in A549 – imaging, A549 dox-inducible miR-34, nuclei and caspase counts, primary screen (AID 1347080)
# Conditions: A549 miR-34 inducible, Hoechst nuclei count, 48 h; measured here: total cells with miR-34 induction; stronger effect = lower value
# Further: test concentration not given here.
row,SMILES,cell count
1,CCN(CC)C(=O)N1CCN(C)CC1,8740 and 9030 and 11300
2,NC(=NCCCCCCN=C(N)/N=C(\N)Nc1ccc(Cl)cc1)/N=C(\N)Nc1ccc(Cl)cc1,1670 and 3350
3,COC(=O)CCc1ccc(OCC(O)CNC(C)C)cc1 (configuration not stated),9510 and 7720 and 9690
4,CN(C)/N=N/c1nc[nH]c1C(N)=O,11400 and 9140
5,CN1CCN(c2c(F)cc3c(=O)c(C(=O)O)cn4c3c2SCC4)CC1,7420 and 9770 and 9480
6,COc1cc(C(=O)NCc2ccc(OCCN(C)C)cc2)cc(OC)c1OC,8110 and 8000 and 11800
7,Oc1c(Cl)cc(Cl)c(Cl)c1Cc1c(O)c(Cl)cc(Cl)c1Cl,2100 and 2440
8,CC1CCc2cc(F)cc3c(=O)c(C(=O)O)cn1c23 (configuration not stated),8860 and 8230 and 11600
9,CC(C)NCC(O)c1ccc2ccccc2c1 (configuration not stated),8750 and 8620 and 9710
10,O=C1c2ccccc2C(=O)c2c1ccc(O)c2O,8090
11,CC(C(=O)O)c1ccc(C(=O)c2cccs2)cc1 (configuration not stated),9210 and 7840 and 11900
12,CC1(C)O[C@@H]2C[C@H]3[C@@H]4CCC5=CC(=O)CC[C@]5(C)[C@@]4(F)[C@@H](O)C[C@]3(C)[C@]2(C(=O)CCl)O1,5550
13,CCN1CCN(c2cc3c(cc2F)c(=O)c(C(=O)O)cn3C2CC2)CC1,8550 and 10100 and 9090
14,CCCCCCCCCCCCCCCCOP(=O)([O-])OCC[N+](C)(C)C,5900 and 10200
15,CN1C(C)(C)CCCC1(C)C,9180
16,CO[C@]12C[C@@H](COC(=O)c3cncc(Br)c3)CN(C)[C@@H]1Cc1cn(C)c3cccc2c13,8590 and 11400 and 9340
17,C[n+]1ccccc1/C=N/O,10700 and 9130
18,CN(C/C=C/C#CC(C)(C)C)Cc1cccc2ccccc12,11600 and 9190
19,O=C(Cn1ccnc1[N+](=O)[O-])NCCO,8390 and 10900

# Same assay, conditions: A549 miR-34 inducible, Hoechst nuclei count, 48 h; measured here: total cells without miR-34 induction
row,SMILES,cell count
1,CN(C)CCCSc1ccccc1NC(=O)/C=C/c1ccccc1,8770 and 7880
2,CC(C)(O)c1ccccc1CC[C@@H](SCC1(CC(=O)O)CC1)c1cccc(/C=C/c2ccc3ccc(Cl)cc3n2)c1,10900
3,CN1CCN(C2=Nc3cc(F)ccc3Cc3ccccc32)CC1,7280 and 9980
4,CC(=O)Nc1ccc(OCC(O)CNC(C)C)cc1 (configuration not stated),9920 and 10700
5,O=C(O)P(=O)(O)O,9010 and 13100
6,CC(Oc1c(Cl)cccc1Cl)C1=NCCN1 (configuration not stated),10200 and 10700 and 10300
7,CCCCNc1c(C(=O)OCC)c(C)nc2c1cnn2CC,8430 and 9140 and 8370
8,COc1cc(N)c(Cl)cc1C(=O)NC1CCN(Cc2ccccc2)CC1,9080
9,C[C@]12CCC(=O)C=C1C=C[C@@H]1[C@@H]2CC[C@@]2(C)[C@H]1CC[C@@]21CCC(=O)O1,10300
10,C/C=C/c1ccc(OC)cc1,11900 and 11200
11,CCOC(=O)OC(C)OC1=C(C(=O)Nc2ccccn2)N(C)S(=O)(=O)c2ccccc21 (configuration not stated),9750 and 9420 and 11100
12,COc1ccc(C(=O)NCc2ccc(OCCN(C)C)cc2)cc1OC,9630 and 10400 and 10800
13,C[C@H]1COc2c(C3(N)CC3)c(F)cc3c(=O)c(C(=O)O)cn1c23,8570 and 11500
14,CC(=O)Nc1ccc(CC(=O)O)cc1,10200
15,O=C(O)CCC(=O)c1ccc(-c2ccccc2)cc1,9620 and 12400 and 11000
16,CCN1CC(CCN2CCOCC2)C(c2ccccc2)(c2ccccc2)C1=O (configuration not stated),8400 and 7650
17,Cn1c(=O)c2c(ncn2CCO)n(C)c1=O,9160
18,CN1CCCCC1CCN1c2ccccc2Sc2ccc(S(C)=O)cc21 (configuration not stated),9770 and 7940 and 8940
19,Nc1nc2c(ncn2CCC(CO)CO)c(=O)[nH]1,10800 and 9540 and 11400
20,CC(C)(C(=O)c1cccnc1)c1cccnc1,10800 and 10300 and 13100

row,SMILES,cell count
1,CCN(CC)C(=O)N1CCN(C)CC1,9520 and 9780 and 13500
2,NC(=NCCCCCCN=C(N)/N=C(\N)Nc1ccc(Cl)cc1)/N=C(\N)Nc1ccc(Cl)cc1,1820 and 4270
3,COC(=O)CCc1ccc(OCC(O)CNC(C)C)cc1 (configuration not stated),10600 and 9170 and 10700
4,CN(C)/N=N/c1nc[nH]c1C(N)=O,12200 and 10200
5,CN1CCN(c2c(F)cc3c(=O)c(C(=O)O)cn4c3c2SCC4)CC1,7610 and 9850 and 10600
6,COc1cc(C(=O)NCc2ccc(OCCN(C)C)cc2)cc(OC)c1OC,8650 and 12900
7,Oc1c(Cl)cc(Cl)c(Cl)c1Cc1c(O)c(Cl)cc(Cl)c1Cl,2010 and 2860
8,CC1CCc2cc(F)cc3c(=O)c(C(=O)O)cn1c23 (configuration not stated),9730 and 9310 and 13600
9,CC(C)NCC(O)c1ccc2ccccc2c1 (configuration not stated),9200 and 11000
10,O=C1c2ccccc2C(=O)c2c1ccc(O)c2O,8800
11,CC(C(=O)O)c1ccc(C(=O)c2cccs2)cc1 (configuration not stated),10900 and 8270 and 13200
12,CC1(C)O[C@@H]2C[C@H]3[C@@H]4CCC5=CC(=O)CC[C@]5(C)[C@@]4(F)[C@@H](O)C[C@]3(C)[C@]2(C(=O)CCl)O1,7170
13,CCN1CCN(c2cc3c(cc2F)c(=O)c(C(=O)O)cn3C2CC2)CC1,8710 and 12100 and 10300
14,CCCCCCCCCCCCCCCCOP(=O)([O-])OCC[N+](C)(C)C,5890 and 10700
15,CN1C(C)(C)CCCC1(C)C,10300
16,CO[C@]12C[C@@H](COC(=O)c3cncc(Br)c3)CN(C)[C@@H]1Cc1cn(C)c3cccc2c13,9980 and 12900 and 10400
17,C[n+]1ccccc1/C=N/O,11200 and 10000
18,CN(C/C=C/C#CC(C)(C)C)Cc1cccc2ccccc12,12400 and 9800
19,O=C(Cn1ccnc1[N+](=O)[O-])NCCO,9630 and 13100

# Experiment: MELAS cybrid and Rieske KO viability enhancers – cell-based, MELAS cybrids, Rieske KO mouse fibroblasts, CellTiter-Glo, primary screen (AID 1508586);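 further: z relative to plate mean and SD of compound and empty wells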
# Conditions: MELAS cybrid survival, low glucose, CellTiter-Glo 48 h; stronger effect = higher value
row,SMILES,z-score
1,CN(C)CCCSc1ccccc1NC(=O)/C=C/c1ccccc1,0.109 (inactive)
2,CC(C)(O)c1ccccc1CC[C@@H](SCC1(CC(=O)O)CC1)c1cccc(/C=C/c2ccc3ccc(Cl)cc3n2)c1,0.313 (inactive) and -0.452 (inactive)
3,CN1CCN(C2=Nc3cc(F)ccc3Cc3ccccc32)CC1,-0.621 (inactive)
4,CC(=O)Nc1ccc(OCC(O)CNC(C)C)cc1 (configuration not stated),0.00127 (inactive) and -0.285 (inactive)
5,O=C(O)P(=O)(O)O,-0.331 (inactive)
6,CC(Oc1c(Cl)cccc1Cl)C1=NCCN1 (configuration not stated),-0.146 (inactive) and 0.131 (inactive)
7,CCCCNc1c(C(=O)OCC)c(C)nc2c1cnn2CC,2.27 (active)
8,COc1cc(N)c(Cl)cc1C(=O)NC1CCN(Cc2ccccc2)CC1,0.473 (inactive)
9,C[C@]12CCC(=O)C=C1C=C[C@@H]1[C@@H]2CC[C@@]2(C)[C@H]1CC[C@@]21CCC(=O)O1,-0.57 (inactive) and -0.163 (inactive)
10,C/C=C/c1ccc(OC)cc1,-0.525 (inactive)
11,CCOC(=O)OC(C)OC1=C(C(=O)Nc2ccccn2)N(C)S(=O)(=O)c2ccccc21 (configuration not stated),-0.123 (inactive) and 0.743 (inactive) and 0.745 (inactive)
12,COc1ccc(C(=O)NCc2ccc(OCCN(C)C)cc2)cc1OC,0.424 (inactive) and 1.16 (inactive)
13,C[C@H]1COc2c(C3(N)CC3)c(F)cc3c(=O)c(C(=O)O)cn1c23,0.246 (inactive)
14,CC(=O)Nc1ccc(CC(=O)O)cc1,-0.406 (inactive)
15,O=C(O)CCC(=O)c1ccc(-c2ccccc2)cc1,0.38 (inactive) and 0.679 (inactive)
16,CCN1CC(CCN2CCOCC2)C(c2ccccc2)(c2ccccc2)C1=O (configuration not stated),-0.295 (inactive) and -0.762 (inactive)
17,Cn1c(=O)c2c(ncn2CCO)n(C)c1=O,-0.0698 (inactive)
18,CN1CCCCC1CCN1c2ccccc2Sc2ccc(S(C)=O)cc21 (configuration not stated),0.0731 (inactive) and 0.00466 (inactive)
19,Nc1nc2c(ncn2CCC(CO)CO)c(=O)[nH]1,-0.249 (inactive) and -1.06 (inactive) and -0.78 (inactive)
20,CC(C)(C(=O)c1cccnc1)c1cccnc1,0.55 (inactive)

row,SMILES,z-score
1,CCN(CC)C(=O)N1CCN(C)CC1,0.833 (inactive) and 0.0717 (inactive)
2,NC(=NCCCCCCN=C(N)/N=C(\N)Nc1ccc(Cl)cc1)/N=C(\N)Nc1ccc(Cl)cc1,-4.55 (inactive)
3,COC(=O)CCc1ccc(OCC(O)CNC(C)C)cc1 (configuration not stated),-0.164 (inactive) and -0.834 (inactive) and -0.539 (inactive)
4,CN(C)/N=N/c1nc[nH]c1C(N)=O,0.302 (inactive)
5,CN1CCN(c2c(F)cc3c(=O)c(C(=O)O)cn4c3c2SCC4)CC1,0.206 (inactive) and 0.665 (inactive)
6,COc1cc(C(=O)NCc2ccc(OCCN(C)C)cc2)cc(OC)c1OC,3.55 (active) and 0.307 (inactive)
7,Oc1c(Cl)cc(Cl)c(Cl)c1Cc1c(O)c(Cl)cc(Cl)c1Cl,-0.483 (inactive)
8,CC1CCc2cc(F)cc3c(=O)c(C(=O)O)cn1c23 (configuration not stated),-0.14 (inactive) and 1.18 (inactive)
9,CC(C)NCC(O)c1ccc2ccccc2c1 (configuration not stated),0.654 (inactive) and -0.419 (inactive)
10,O=C1c2ccccc2C(=O)c2c1ccc(O)c2O,-0.0543 (inactive)
11,CC(C(=O)O)c1ccc(C(=O)c2cccs2)cc1 (configuration not stated),0.0275 (inactive) and 0.475 (inactive)
12,CC1(C)O[C@@H]2C[C@H]3[C@@H]4CCC5=CC(=O)CC[C@]5(C)[C@@]4(F)[C@@H](O)C[C@]3(C)[C@]2(C(=O)CCl)O1,0.0233 (inactive)
13,CCN1CCN(c2cc3c(cc2F)c(=O)c(C(=O)O)cn3C2CC2)CC1,-0.903 (inactive) and 0.356 (inactive)
14,CCCCCCCCCCCCCCCCOP(=O)([O-])OCC[N+](C)(C)C,-0.744 (inactive)
15,CN1C(C)(C)CCCC1(C)C,-0.15 (inactive)
16,CO[C@]12C[C@@H](COC(=O)c3cncc(Br)c3)CN(C)[C@@H]1Cc1cn(C)c3cccc2c13,0.949 (inactive) and 0.883 (inactive)
17,C[n+]1ccccc1/C=N/O,0.437 (inactive)
18,CN(C/C=C/C#CC(C)(C)C)Cc1cccc2ccccc12,0.287 (inactive) and -0.488 (inactive)
19,O=C(Cn1ccnc1[N+](=O)[O-])NCCO,-0.801 (inactive)
